# Assay results from PubChem BioAssay.
# A number with no mark means an inactive call. Entries that show only a call come without a potency. For part of these data: Potency and affinity values are given separately. Calls of active or inactive are those of the source. Unless noted, no rule for the calls is given here.
# How the values were obtained:
# [1] = antimalarial activity against Dd2 strain (AID 2302;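 active = growth inhibition above 50% at the single 2 µM test dose, taken to imply half-maximal potency below 2 µM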); details: P. falciparum Dd2 in RBCs, LDH growth readout, 72 h; at 2 µM; stronger effect = higher value
# [2] = human hepatoma cell viability loss – ATP luminescence, cytotoxicity control for P. falciparum antimalarial project, primary screen (AID 2303;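 active = inhibition above 50%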); details: HepG2 viability, 24-48 h, at 10 µM, stronger effect = higher value
# [3] = target: L-lactate dehydrogenase (Plasmodium falciparum (isolate CDC / Honduras)) (UniProt Q27743); assay: PfLDH activity inhibition – cell lysate, 3D7 strain, counter-screen for P. falciparum growth inhibition project (AID 2304); details: P. falciparum 3D7 crude extract, LDH APAD/NBT absorbance; at 2 µM; stronger effect = higher value
# Chain of L-lactate dehydrogenase (Plasmodium falciparum (isolate CDC / Honduras)) (Q27743 whole entry, looked up): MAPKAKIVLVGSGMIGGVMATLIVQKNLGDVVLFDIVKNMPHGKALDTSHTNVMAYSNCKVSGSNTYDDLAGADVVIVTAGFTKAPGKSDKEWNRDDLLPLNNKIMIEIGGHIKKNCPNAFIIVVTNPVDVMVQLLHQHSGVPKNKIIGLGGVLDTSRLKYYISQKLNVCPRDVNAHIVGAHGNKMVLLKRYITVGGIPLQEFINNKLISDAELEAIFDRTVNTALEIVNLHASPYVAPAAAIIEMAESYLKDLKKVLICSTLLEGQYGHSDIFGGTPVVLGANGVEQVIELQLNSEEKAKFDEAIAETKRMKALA
# [4] = inhibition of 3D7 malaria parasite growth – strain 3D7 (AID 2306); details: P. falciparum 3D7 erythrocytic growth, LDH absorbance, 72 h; at 2 µM; stronger effect = higher value
# [5] = target: Calcium-dependent protein kinase 1 (Plasmodium falciparum (isolate 3D7)) (UniProt P62344); assay: PfCDPK1 kinase inhibitors, biochemical, TCAMS library (AID 1159585; cut-off not given, nearly all actives have IC50 up to about 0.98 µM;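 also: inhibitors leave more ATP so luminescence rises with inhibition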); details: recombinant PfCDPK1, Kinase-Glo ATP depletion luminescence
# Chain of Calcium-dependent protein kinase 1 (Plasmodium falciparum (isolate 3D7)) (P62344 whole entry, looked up): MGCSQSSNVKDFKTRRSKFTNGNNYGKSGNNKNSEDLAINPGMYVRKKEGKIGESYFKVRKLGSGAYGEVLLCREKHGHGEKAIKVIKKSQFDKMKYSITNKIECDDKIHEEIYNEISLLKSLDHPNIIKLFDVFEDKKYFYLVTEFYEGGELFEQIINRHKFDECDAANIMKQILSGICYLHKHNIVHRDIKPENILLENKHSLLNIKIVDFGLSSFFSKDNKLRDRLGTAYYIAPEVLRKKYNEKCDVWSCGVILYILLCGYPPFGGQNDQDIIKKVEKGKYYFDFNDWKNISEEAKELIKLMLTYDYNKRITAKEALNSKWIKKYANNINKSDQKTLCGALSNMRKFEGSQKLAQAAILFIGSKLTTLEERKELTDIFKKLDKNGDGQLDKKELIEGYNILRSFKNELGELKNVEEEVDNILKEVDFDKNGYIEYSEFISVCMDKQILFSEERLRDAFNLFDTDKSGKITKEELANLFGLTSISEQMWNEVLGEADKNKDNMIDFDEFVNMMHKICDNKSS
# [6] = target: Plasmodium falciparum protein kinase 6 (PK6, PF3D7_1337100) (UniProt Q8IDW1); assay: PfPK6 kinase inhibitors, biochemical, TCAMS library (AID 1159586); details: recombinant PfPK6, Kinase-Glo ATP depletion luminescence
# Chain of Plasmodium falciparum protein kinase 6 (PK6, PF3D7_1337100) (Q8IDW1 1-305): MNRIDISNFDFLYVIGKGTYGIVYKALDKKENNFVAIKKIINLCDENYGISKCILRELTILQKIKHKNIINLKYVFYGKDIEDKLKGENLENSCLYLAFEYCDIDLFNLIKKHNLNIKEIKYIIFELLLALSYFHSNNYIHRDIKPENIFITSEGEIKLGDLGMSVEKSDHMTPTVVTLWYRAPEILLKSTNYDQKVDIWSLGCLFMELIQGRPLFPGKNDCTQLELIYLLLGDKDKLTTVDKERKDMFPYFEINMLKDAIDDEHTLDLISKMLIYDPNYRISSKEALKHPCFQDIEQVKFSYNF
# [7] = target: Protein kinase 7 (PK7), Plasmodium falciparum 3D7 (PF3D7_0213400) (UniProt Q7YTF7); assay: inhibition of Plasmodium PK7 catalytic activity – biochemical, TCAMS antimalarial set, Kinase-Glo luminescence (AID 1159587); details: recombinant PfPK7, Kinase-Glo ATP depletion luminescence
# Chain of Protein kinase 7 (PK7), Plasmodium falciparum 3D7 (PF3D7_0213400) (Q7YTF7 1-343): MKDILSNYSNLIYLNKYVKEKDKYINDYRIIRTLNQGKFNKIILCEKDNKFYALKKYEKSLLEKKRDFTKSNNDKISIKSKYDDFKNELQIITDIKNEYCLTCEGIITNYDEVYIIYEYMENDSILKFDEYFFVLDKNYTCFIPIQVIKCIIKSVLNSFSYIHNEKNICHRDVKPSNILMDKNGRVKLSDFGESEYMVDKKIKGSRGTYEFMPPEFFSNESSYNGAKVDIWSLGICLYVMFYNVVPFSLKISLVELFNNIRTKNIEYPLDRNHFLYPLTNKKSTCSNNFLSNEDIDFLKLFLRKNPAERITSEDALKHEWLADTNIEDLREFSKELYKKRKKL
# [8] = target: Calcium-dependent protein kinase 4 (Plasmodium falciparum (isolate 3D7)) (UniProt Q8IBS5); assay: PfCDPK4 kinase inhibitors, biochemical, TCAMS library (AID 1159588; cut-off not given, nearly all actives have IC50 up to about 0.91 µM); details: recombinant PfCDPK4, Kinase-Glo ATP depletion luminescence
# Chain of Calcium-dependent protein kinase 4 (Plasmodium falciparum (isolate 3D7)) (Q8IBS5 whole entry, looked up): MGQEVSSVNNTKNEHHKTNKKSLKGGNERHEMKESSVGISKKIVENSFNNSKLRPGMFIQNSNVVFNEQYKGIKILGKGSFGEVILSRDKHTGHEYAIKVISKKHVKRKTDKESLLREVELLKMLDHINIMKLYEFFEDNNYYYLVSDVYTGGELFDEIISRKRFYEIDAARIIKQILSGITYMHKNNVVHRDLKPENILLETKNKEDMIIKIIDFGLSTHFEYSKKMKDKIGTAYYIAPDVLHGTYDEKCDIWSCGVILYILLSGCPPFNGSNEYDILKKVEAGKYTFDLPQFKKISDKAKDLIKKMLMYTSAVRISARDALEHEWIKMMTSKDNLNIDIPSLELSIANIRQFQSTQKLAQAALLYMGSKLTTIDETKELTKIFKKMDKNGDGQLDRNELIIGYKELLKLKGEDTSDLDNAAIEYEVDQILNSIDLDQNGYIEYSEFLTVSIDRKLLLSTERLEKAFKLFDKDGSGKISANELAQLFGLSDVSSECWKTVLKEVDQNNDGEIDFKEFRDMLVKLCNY
SMILES,growth inhibition [1],inhibition [2],inhibition [3] [%],growth inhibition [4],outcome [5],outcome [6],outcome [7],outcome [8]
CN1CCC(NCc2cccc(-c3ccc(S(=O)(=O)NCc4ccccc4)cc3)c2)CC1,93% (active),61% (active),0,100% (active),inactive,inactive,inactive,inactive
CCn1c(-c2cc(C)on2)nc2cnc(Oc3ccc(C(=O)N4CC(=O)N(C)C4C(C)(C)C)cc3)cc21 (configuration not stated),57% (active),44%,4,81% (active),inactive,inactive,inactive,inactive
Nc1nc(Nc2cccc(Cl)c2)ncc1C(=O)NCc1ccncc1,29%,3%,-5,98% (active),inactive,inactive,inactive,inactive
CC1=C(C(=O)Nc2ccc(Cl)cc2)C(c2ccncc2)n2nc(C(F)(F)F)nc2N1 (configuration not stated),49%,25%,-5,87% (active),inactive,inactive,inactive,inactive
N=C(N)CCN(Cc1ccccc1)c1ccc(Cl)cc1,98% (active),1%,4,98% (active),inactive,inactive,inactive,inactive
CC(C)COc1ccc(Cl)cc1Cc1ccc(-c2nc3ccc(F)cc3[nH]2)o1,49%,35%,6,97% (active),inactive,inactive,inactive,inactive
O=C(N[C@H]1CCCC[C@H]1C(=O)O)c1ccccc1,3%,7%,-5,95% (active),inactive,inactive,inactive,inactive
c1cc(-c2ccc(CNCc3ccc(-c4csnn4)cc3)cc2)cc(-c2nc3ccccc3[nH]2)c1,96% (active),60% (active),-7,100% (active),inactive,inactive,inactive,inactive
Cc1nc(NC2=NCN(CCCN3CCOCC3)CN2)nc2c(C)cccc12,62% (active),17%,4,89% (active),inactive,inactive,inactive,inactive
CCCCOP(=O)(OCCCC)C(=Cc1ccc(O)c2ccccc12)P(=O)(OCCCC)OCCCC,64% (active),1%,-6,84% (active),inactive,inactive,inactive,inactive
CCC1(C)CC(CCNCc2ccccc2O)(c2ccccc2OC)CCO1 (configuration not stated),93% (active),10%,-2,94% (active),inactive,inactive,inactive,inactive
COc1cc(-c2nc(-c3ccccc3)c(-c3ccc(C(=O)c4ccc(F)cc4)cc3)[nH]2)cc(OC)c1O,100% (active),0%,-3,101% (active),inactive,inactive,inactive,inactive
O=C(NCCN1CCCC1)c1cccc(-c2ccc(-c3nc4ccc(F)cc4[nH]3)cc2)c1,85% (active),33%,-3,99% (active),inactive,inactive,inactive,inactive
CCCN(CC1CC1)c1ncc(-c2cccc(CNCCC3CCCN3C)c2)cn1 (configuration not stated),43%,77% (active),7,98% (active),inactive,inactive,inactive,inactive
O=C(C=Cc1ccc(Cl)c(Cl)c1)NCCCCCN1CCC(CCCNC(=O)c2ccc3c(c2)OCO3)CC1,64% (active),38%,-5,98% (active),inactive,inactive,inactive,inactive
CCNC(=O)Nc1cccc(-c2ccc(-c3nc4c(C)cccc4[nH]3)s2)c1,20%,32%,-4,96% (active),inactive,inactive,inactive,inactive
CC(C)c1ccc(CN2CCCCC(NC(=O)c3cc(-c4ccccc4F)cs3)C2)cc1 (configuration not stated),84% (active),18%,-2,99% (active),inactive,inactive,inactive,inactive
CC(C)CN1CCN(CCNc2c3ccccc3nc3ccccc23)CC1,79% (active),26%,0,97% (active),inactive,inactive,inactive,inactive
O=C(C=Cc1cc([N+](=O)[O-])ccc1Cl)N1CCC(CCN2CCC(c3c[nH]c4ccccc34)CC2)CC1,26%,25%,-2,92% (active),inactive,inactive,inactive,inactive
COc1cc2nc(C)nc(Nc3ccc(Cc4ccccc4)cc3)c2cc1OC,99% (active),16%,-1,101% (active),inactive,inactive,inactive,inactive

SMILES,growth inhibition [1],inhibition [2],inhibition [3] [%],growth inhibition [4],outcome [5],outcome [6],outcome [7],outcome [8]
COC(=O)c1ccc(OCC(C)NCC(O)c2cccc(C(F)(F)F)c2)cc1 (configuration not stated),81% (active),6%,-2,94% (active),inactive,inactive,inactive,inactive
CCN(CC)CCN(Cc1ccc(-c2ccc(C(F)(F)F)cc2)nc1)C(=O)Cn1c(SCc2ccc(F)cc2)nc(=O)c2sccc21,66% (active),43%,-2,96% (active),inactive,inactive,inactive,inactive
O=C(NCCCCN1CCC(c2cccc3ccccc23)CC1)c1ccc(-c2ccc(C(F)(F)F)cn2)cc1,36%,31%,0,91% (active),inactive,inactive,inactive,inactive
COc1cc(-c2ccc3c(-c4ccc(C(=O)N5CCN(C)CC5)cc4)[nH]nc3n2)cc(OC)c1OC,54% (active),27%,4,91% (active),inactive,inactive,inactive,inactive
Fc1ccc(NC(=S)NN=Cc2ccccn2)cc1,67% (active),56% (active),-1,95% (active),inactive,inactive,inactive,inactive
CC(C)CC(NC(=O)c1cc2ccccc2s1)C(=O)N1CCCCCC1c1ccc(C(C)(C)C)cc1 (configuration not stated),39%,23%,-2,91% (active),inactive,inactive,inactive,inactive
COCCn1ccc2c3c(N)nc(N)nc3ccc21,29%,43%,-2,93% (active),inactive,inactive,inactive,inactive
COC(=O)c1cc(C(=O)CN(Cc2ccccc2)C(C)C)ccc1O,-1%,7%,-2,97% (active),inactive,inactive,inactive,inactive
Cc1c(C(=O)NCc2ccncc2)sc2nc(-c3cccc([N+](=O)[O-])c3)cn12,29%,18%,-2,97% (active),inactive,inactive,inactive,inactive
CC(C)(C)NC(=O)c1ccc(Oc2ccc(OC(F)(F)F)cc2)c(NC(=O)C(C)(C)C)c1,2%,-11%,3,89% (active),inactive,inactive,inactive,inactive
CCN(CC)CCNC(=O)/C(=C/C=C/c1cc2cc(Cl)c(Cl)cc2[nH]1)OC,31%,30%,-4,88% (active),inactive,inactive,inactive,inactive
CC(C)n1ncc2c(C(=O)N3CCCC4CCCCC43)cc(C3CC3)nc21 (configuration not stated),92% (active),7%,2,99% (active),inactive,inactive,inactive,inactive
COc1ccc(CC(=O)Nc2ccc(Nc3nc(C)cc(N(C)C)n3)cc2)cc1,31%,17%,-3,97% (active),inactive,inactive,inactive,inactive
CCCCC(=O)NC(c1cccs1)c1cc(Cl)c2cccnc2c1O (configuration not stated),90% (active),50% (active),1,93% (active),inactive,inactive,inactive,inactive
CN1CCN(c2ccnc3ccc(NC(=O)c4ccc(Cl)c(Cl)c4)cc23)CC1,64% (active),4%,2,100% (active),inactive,inactive,inactive,inactive
Cc1ccnc(-n2c(C)cc(C=C3SC(=Nc4ccccc4)N(Cc4ccco4)C3=O)c2C)c1,98% (active),-5%,-1,99% (active),inactive,inactive,inactive,inactive
CCOc1cc(C(=O)NC2CCN(Cc3ccccc3)CC2)ccc1-c1nc2cc(Cl)c(Cl)cc2[nH]1,99% (active),24%,2,101% (active),inactive,inactive,inactive,inactive
CCCCCc1ccc(N2C(N)=NC(N)=NC2(C)C)cc1,1%,59% (active),-6,95% (active),inactive,inactive,inactive,inactive
c1cc(-c2cc3ccc(C4=NCCN4)cc3[nH]2)ccc1C1=NCCN1,99% (active),15%,-1,97% (active),inactive,inactive,inactive,inactive
